Here are results for six molecules from PubChem BioAssay (NCATS).

A short description of test [1]: Cell Viability - Jurkat (AID 426;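 active means dose-dependent loss of cell ATP signal giving a full or clear fitted curve, ranked by lower potency value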; further: potency means the concentration at half of the fitted maximal effect). The note with it: qHTS. An outline of the steps:
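Cytotoxicity was scored as loss of cellular ATP, measured by luciferase-based luminescence, in Jurkat clone E6-1 cells after 40 h compound treatment; tamoxifen and doxorubicin served as positive controls.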
For orientation: In qHTS, concentration-response curves come from the screen itself.

A short description of test [2]: Cell Viability - Hek293 (AID 427;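 active means compounds whose dose-response curve shows a full or clear partial loss of cell viability, called from curve shape rather than a numeric limit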;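 further: potency means the concentration at half of the fitted maximal effect; cells exposed to compound for 40 hours at 37 °C before reading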). To be noted: qHTS. The procedure, abridged: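 HEK293 cells in complete medium were exposed to compound for 40 hr at 37 °C, then cellular ATP was read by CellTiter-Glo luminescence. Data were normalized to DMSO (basal) and 100 uM tamoxifen (100% inhibition), and AC50 came from Hill fits.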
A short description of test [3]: Cell Viability - HepG2 (AID 433; calls by dose curve;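 further: potency means the concentration at half of the fitted maximal effect; potency for ATP loss meaning cytotoxicity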). The note with it: qHTS. The procedure, abridged: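 Cytotoxicity is scored as loss of intracellular ATP in HepG2 cells exposed to compounds for 40 h. Concentration-response curves, normalized to DMSO and 100 uM tamoxifen, give AC50 values.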
Test [4] is described as follows: Cell Viability - HUV-EC-C (AID 542). Further: on the % scale 0 is the no-effect control and ±100 the full control effect; nearly all actives have a fitted effect of over 35% in size. The note with it: HUV-EC-C endothelial cell viability, qHTS; series mostly up to 92.2 µM. An outline of the steps: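 Concentration-dependent ATP loss in HUV-EC-C cells is the measure. Exposure lasts 40 hr at 37 °C; luminescence follows CellTiter-Glo addition, and Hill fits give AC50.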
Test [5] in a line: Cell Viability - H-4-II-E (AID 543). Further: on the % scale 0 is the no-effect control and ±100 the full control effect; nearly all actives have a fitted effect of over 35% in size. To be noted: H-4-II-E rat hepatoma viability; series mostly up to 92.2 µM. An outline of the steps: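 AC50 from Hill-modelled qHTS concentration-response curves. H-4-II-E rat hepatoma cells in complete medium, 40 hr exposure at 37 °C, viability by CellTiter-Glo ATP luminescence.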
Test [6] in a line: Cell Viability - SH-SY5Y (AID 544). Further: nearly all actives have a fitted effect of over 55% in size. The note with it: SH-SY5Y neuroblastoma cell viability; series mostly up to 92.2 µM. An outline of the steps:
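Quantitative HTS in SH-SY5Y neuroblastoma cells, 40 hr treatment at 37 °C, ATP content by luciferase luminescence; AC50 from Hill fits.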

A short description of test [7]: Cellular Toxicity (caspase-3) SHSY5Y (AID 657). To be noted: SH-SY5Y caspase-3 activation, DMSO zero, 10 µM staurosporine = 100%; series mostly up to 91.7 µM. An outline of the steps: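 Cells plated and incubated 5 h at 37 °C, dosed over a concentration range, incubated 16 h, then given Caspase-Glo 3/7 reagent for 1 h at room temperature before luminescence reading. Staurosporine (10 uM) defined full stimulation.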

Test [8] in a line: Cellular Toxicity (caspase-3) SK-N-SH (AID 661). The note with it: SK-N-SH caspase-3 activation, qHTS, DMSO as zero, staurosporine as full; series mostly up to 91.7 µM. The procedure, abridged: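 Apoptosis readout in SK-N-SH neuroblastoma: Caspase-Glo 3/7 luminescence following 16 hr treatment in complete culture medium. Normalization used DMSO and 10 uM staurosporine controls.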

Test [9] in a line: Cellular Toxicity (caspase-3) H-4-II-E (AID 663).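 Further: cells exposed to compound for 16 hr before readout.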 The note with it: H-4-II-E rat hepatoma; Potency: caspase-3 activation; series mostly up to 92.2 µM. An outline of the steps: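 H-4-II-E rat hepatoma, 1500 cells/well, 5 hr settle at 37 °C; compound 16 hr, 37 °C, complete medium; Caspase-Glo 3/7, 20 min RT; luminescence. DMSO = 0%, 100 uM tamoxifen = 100%; Hill-equation AC50.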

A short description of test [10]: Cellular Toxicity (caspase-3) N2a (AID 665).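 Further: compound exposure lasted 16 h at 37 °C before readout.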 To be noted: N2a cells, luminescence, normalized: DMSO 0%, 10 µM staurosporine 100%; series mostly up to 92.2 µM. The procedure, abridged:
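Concentration-response qHTS: compound-induced caspase-3/7 luminescence in N2a cells (16 h, 37 °C), relative to DMSO and 10 uM staurosporine controls; AC50 obtained using the standard Hill equation.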

Test [11] can be described thus: Cellular Toxicity (caspase-3) NIH 3T3 (AID 666).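 Further: caspase signal read after 16 h compound exposure; 0% = DMSO basal and 100% = 100 µM tamoxifen stimulation.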 The note with it: NIH 3T3 caspase-3 activation, apoptosis/toxicity, 0% DMSO, 100% is 100 µM tamoxifen; series mostly up to 92.2 µM. The procedure, abridged:
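Activity: caspase-3/7 induction, NIH 3T3 cells, 16 hr treatment at 37°C, luminescent Caspase-Glo detection; AC50 via Hill equation.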

Test [12] is described as follows: MultiTox-Fluor Cytotoxicity Assay - LYMP1-001 - Dead Cells (AID 946).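 Further: 0% = DMSO and 100% = tetraoctylammonium bromide.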 To be noted: LYMP1-001 lymphoblastoid cells, dead-cell protease fluorescence; series mostly up to 92.2 µM. The procedure, abridged:
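LYMP1-001 lymphoblastoid cells (2500/well) treated 16 h at 37 C. Dead-cell protease cleavage of bis-AAF-R110 read at Ex/Em 485/520. Normalized to DMSO and 15 uM tetraoctylammonium bromide; AC50 from Hill fits.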

Test [13] can be described thus: Cell Viability - LYMP1-002 - Assay at 16 hr (AID 948).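 Further: 0% = DMSO alone and full effect = 92 µM tetraoctylammonium bromide.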 To be noted: LYMP1-002 lymphoblastoid cell viability; series mostly up to 92.2 µM. An outline of the steps: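 Acute cytotoxicity is scored as a concentration-dependent fall in intracellular ATP in a human lymphoblastoid line (LYMP1-002) after 16 hr compound exposure at 37 C, measured by luciferase luminescence.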

Test [14] is described as follows: MultiTox-Fluor Cytotoxicity Assay - LYMP1-002 - Live Cells (AID 955). Further: on the % scale 0 is the no-effect control and ±100 the full control effect. To be noted: LYMP1-002 lymphoblastoid live-cell protease fluorescence viability; series mostly up to 46.1 µM. The procedure, abridged:
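In this qHTS viability format, lymphoblastoid cells (LYMP1-002, human) received compound for 16 hr at 37 C. Fluorogenic GF-AFC cleavage by viable cells was detected at 405/510 nm after 1 h at room temperature.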

Test [15] in a line: MultiTox-Fluor Cytotoxicity Assay - LYMP1-003 - Dead Cells (AID 961).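 Further: 0% = DMSO and 100% = tetraoctylammonium bromide; nearly all actives have a fitted effect of over 70% in size.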 The note with it: LYMP1-003 lymphoblastoid cells, dead-cell protease fluorescence; series mostly up to 92.2 µM. An outline of the steps: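 LYMP1-003 human lymphoblastoid cells (2500/well) exposed to compound 16 h at 37 C in complete medium; dead-cell protease read with bis-AAF-R110 fluorescence (Ex/Em 485/520) after 60 min at room temperature. Normalized to DMSO and 15 uM tetraoctylammonium bromide; AC50 from Hill fit.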

Test [16] in a line: Cell Viability - LYMP2-003 (AID 965).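 Further: cells exposed to compounds for 24 h before reading; 0% = DMSO only and full effect = 92 µM tetraoctylammonium bromide; nearly all actives have a fitted effect of over 50% in size.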 To be noted: LYMP2-003 lymphoblastoid cell viability; series mostly up to 92.2 µM. An outline of the steps: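 Acute cytotoxicity is scored as a concentration-dependent drop in intracellular ATP, measured by luciferase luminescence in human lymphoblastoid cells treated for 24 hours at 37 C. AC50 values derive from Hill-equation modelling.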

The nature of test [17]: Cell Viability - LYMP2-020 (AID 986).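 Further: cells exposed to compound for 24 h at 37 °C; plate controls were DMSO only for no effect and tetraoctylammonium bromide at 92 µM for full effect; nearly all actives have a fitted effect of over 55% in size.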 The note with it: series mostly up to 92.2 µM. An outline of the steps: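 Cells at 2500 per well receive a 24 hr compound exposure at 37 C. Viability is measured as ATP-dependent luciferase luminescence, with AC50 modeled from qHTS concentration-response curves.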
Test [18] in a line: Cell Viability - LYMP2-022 (AID 987).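 Further: 0% = DMSO alone and full effect = tetraoctylammonium bromide at 92 µM; nearly all actives have a fitted effect of over 55% in size.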 To be noted: LYMP2-022 lymphoblastoid cell viability; series mostly up to 92.2 µM. An outline of the steps: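 In this qHTS cytotoxicity screen, compound titrations were incubated 24 hr at 37 C with human lymphoblastoid cells in complete medium. Luciferase-based ATP luminescence provided the viability signal.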
The nature of test [19]: Cell Viability - LYMP2-024 (AID 988).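 Further: plate controls were DMSO only for no effect and 92 µM tetraoctylammonium bromide for full effect; nearly all actives have a fitted effect of over 60% in size.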 To be noted: LYMP2-024 lymphoblastoid cell viability; series mostly up to 92.2 µM. An outline of the steps: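 Cells at 2500 per well received compound for 24 hr after a 5 hr settling period. Viability was scored by CellTiter-Glo luminescence, with AC50 from Hill fits.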
Test [20] is described as follows: qHTS assay for small molecule antagonists of retinoid X receptor alpha signaling (AID 588546).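 Further: cells stimulated with 9-cis-retinoic acid as agonist; on the % scale 0 is the no-effect control and ±100 the full control effect.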 To be noted: HEK293T RXRa-UAS-bla, beta-lactamase ratio, antagonist mode; measured here: W530 green channel, cytotoxicity proxy. An outline of the steps:
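Beta-lactamase reporter inhibition, read as CCF4 fluorescence ratio (ex 405, em 460/530 nm) after 2 h at RT. HEK293T UAS-bla cells, 2500/well, were stimulated with 9-cis-RA at 500 or 100 nM final alongside test compound for 18 h at 37 C.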

Values joined by “and” are separate entries in the source; they are usually repeats but may differ in a detail not shown here. Equal values may be shown once. Results filed as inconclusive are left out. Active and inactive are the calls of the source. Unless noted, the call rests on the fitted dose curve; in most records, active means well fitted curve in the direction sought with a large enough effect; inconclusive means small, poorly fitted or top-dose-only effect, or another doubt; inactive means no such curve, though single readings can be large; an effect the other way counts as inactive or inconclusive.

For `O=NO`, the Potency in test [1], in test [2] and in test [3] was > 92 µM (inactive) each time. The result in test [4], in test [7], in test [8], in [10] and in [11] was inactive. For the same molecule, the Potency entry in test [5], in test [6], in [9], in test [12], in [13] and in test [14] was “inactive” throughout. Besides, the Potency entry in test [15], in test [16], in [17], in test [18] and in test [19] was “inactive” throughout. The max response in [20] is -4.23% and -6.24%.

Turning to `CC(=O)OC/C=C(\C)CCC=C(C)C`, the Potency in test [1], in test [2] and in [3] was > 92 µM (inactive) each time. The molecule was called inactive in test [4], in test [7], in [8], in test [10] and in test [11]. The Potency entry in test [5], in test [6], in [9], in test [12], in test [13] and in test [14] was “inactive” throughout. Also, the Potency result in [15], in test [16], in test [17], in test [18] and in test [19] was “inactive” in each case. Moreover, the max response in test [20] was -3.71% and -6.77%.

As to `CCO[Si](CCCN)(OCC)OCC`, the Potency in [1], in test [2] and in test [3] was > 92 µM (inactive) in each case. Besides, the molecule was classed as inactive in test [4], in test [7], in [8], in [10] and in test [11]. For the same molecule, the Potency entry in [5], in [6], in test [9], in [12], in [13] and in [14] was “inactive” throughout. The Potency entry in [15], in [16], in [17], in test [18] and in test [19] was “inactive” throughout. Also, the max response in [20] was -0.81% and -5.53%.

Turning to `Cc1ccccc1C`, the Potency in test [1], in [2] and in [3] was > 92 µM (inactive) throughout. For the same molecule, the result in test [4], in test [7], in [8], in test [10] and in test [11] was inactive. In addition, the Potency result in test [5], in test [6], in test [9], in test [12], in test [13] and in test [14] was “inactive” each time. In addition, the Potency entry in [15], in test [16], in [17], in test [18] and in test [19] was “inactive” throughout. Further, the max response in test [20] is -1.73% and -2.63%.

On to `Nc1ccc(Cl)cc1Cl`, for which the Potency in [1], in [2] and in [3] was > 92 µM (inactive) in each case. In addition, the call in test [4], in test [7], in test [8], in test [10] and in test [11] was inactive. The Potency result in test [5], in [6], in [9], in test [12], in test [13] and in [14] was “inactive” in each case. In addition, the Potency result in [15], in test [16], in test [17], in [18] and in test [19] was “inactive” in each case. Besides, the max response in test [20] is 2.24% and -0.667%.

In the case of `COC(=O)c1ccc(C)cc1`, the Potency in test [1], in [2] and in [3] was > 92 µM (inactive) in each case. The result in [4], in test [7], in test [8], in test [10] and in [11] was inactive. Besides, the Potency entry in test [5], in test [6], in [9], in [12], in [13] and in [14] was “inactive” throughout. The Potency result in test [15], in test [16], in test [17], in test [18] and in test [19] was “inactive” in each case. Further, in test [20], the max response was -12.4% and -3.35%.
